Records with an inconclusive call do not appear. The source made the active and inactive calls. Unless noted, the call rests on the fitted dose curve; in most records, active means well fitted curve in either direction with a large enough effect (not every such curve was filed as active); inconclusive means small, poorly fitted or top-dose-only effect, or another doubt; inactive means flat fitted curve, though single readings scatter.
Key:
[1] = AP1 Signaling Pathway (AID 357); conditions: ME-180 AP-1-bla reporter, EGF-induced, beta-lactamase ratio, 5 h; at 17.2 µM (top of the series) unless noted;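 further: ME-180 reporter cells stimulated with EGF at its EC50 level; on the % scale 0 is the no-effect control and ±100 the full control effect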
Method in brief: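 Read-out was the 460nm/530nm emission ratio (excitation 405nm) after CCF4 loading for 2.5 hours at room temperature. Cells carried an AP-1-driven beta-lactamase reporter, were stimulated with EC50 EGF plus compound for 5 hours, and AC50 values came from titrations.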

[2] = NFAT Signaling Pathway (AID 444); conditions: Jurkat NFAT-bla M1, carbachol, beta-lactamase ratio, 5 h; at 17.2 µM (top of the series) unless noted;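 further: carbachol stimulus at about its EC50 of 1 µM final; on the % scale 0 is the no-effect control and ±100 the full control effect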
Method in brief: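 Jurkat cells with NFAT-driven β-lactamase reporter and co-expressed M1 receptor, stimulated with carbachol (final 1 uM, ~EC50), compound titration, 5 h at 37 °C. CCF4 loaded 1 h at RT; 460/530 nm ratio gave %activity and AC50.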

[3] = Stat Signaling Pathway (AID 446); conditions: ME-180 SIE beta-lactamase reporter, IL-6 stimulated, 5 h; at 17.2 µM (top of the series) unless noted;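 further: ME-180 cervical cancer cells given 40 pM IL-6 alongside compound; SIE-controlled beta-lactamase reporter measured as 460/530 nm FRET emission ratio; on the % scale 0 is the no-effect control and ±100 the full control effect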
Method in brief: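 Normalization used AC90 stimulation (300 pM IL-6) and AC90 inhibition (125 nM pan-JAK inhibitor at 40 pM IL-6). The underlying signal is SIE-driven beta-lactamase in ME-180 cells after 5 h IL-6 exposure with compound.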

[4] = target: 3',5'-cyclic-AMP phosphodiesterase 4B (Homo sapiens) (UniProt Q07343); test: qHTS Assay for Inhibitors of PDE-IV (AID 607; active means well fitted activation curve with a large enough effect in the main read-out, with a control signal flat, not every such curve was filed as active; further: % of control where 0% means no effect)
Method in brief: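 HEK293 ACTOne cells with CNG channel (1000/well), endogenous PDE4; membrane potential dye, compounds up to 22.9 uM final. Fluorescence Ex 535/Em 590; RO 20-1724 (100 uM final) as reference.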

[5] = target: Guanine nucleotide-binding protein G(i) subunit alpha-1 (Homo sapiens) (UniProt P63096); test: qHTS Assay for Inhibitors of RGS12 GoLoco Motif Activity (Green Fluorophore) (AID 879; active means well fitted curve in the direction sought with a large enough effect; an effect the other way counts as inactive or inconclusive;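 further: 0% = labeled peptide with Gαi1 and full inhibition = labeled peptide alone without protein; negative values mean loss of peptide binding seen as reduced polarization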)
Method in brief: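 A drop in FITC polarization marked displacement of the FITC-tagged RGS12 GoLoco peptide (10 nM) from Gαi1 (50 nM). Compounds were incubated 10 min at room temperature in Tris pH 7.5 buffer containing 150 mM NaCl, 0.1 mM GDP and 0.05% NP40; unlabeled peptide titration served as control.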

[6] = qHTS Assay for Identification of Small Molecule Agonists for Thrombopoietin (TPO) Signaling Pathway (AID 917; active means well fitted curve in the direction sought with a large enough effect; an effect the other way counts as inactive or inconclusive; further: on the % scale 0 is the no-effect control and ±100 the full control effect)
Method in brief: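 Quantitative HTS for pathway activators: compounds were pin-transferred onto IL-3-starved Ba/F3 cells expressing human TPO receptor, TPO was added at its EC50 (26 pM final), and after 24 hrs at 37 C reporter luciferase was measured.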

[7] = target: Pyruvate kinase (Leishmania mexicana) (UniProt Q27686); test: qHTS Validation Assay for Inhibitors of Leishmania Mexicana Pyruvate Kinase (AID 945; active means well fitted curve in the direction sought with a large enough effect; an effect the other way counts as inactive or inconclusive;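 further: 0% = DMSO only neutral control wells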)
Method in brief: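 Purified LmPYK (E451W mutant, 0.2 nM) was incubated 1 h at room temperature with 0.5 mM PEP and 0.1 mM ADP in 50 mM imidazole pH 7.2, 50 mM KCl, 7 mM MgCl2; ATP formed was read by PKLight luminescence, normalized to DMSO wells.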

[8] = target: Pyruvate kinase PKM (Homo sapiens) (UniProt P14618); test: qHTS Assay for Activators of Human Muscle Pyruvate Kinase (AID 954; active means well fitted curve in the direction sought with a large enough effect, not every such curve was filed as active;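 further: 0% = uninhibited enzyme and -100% = no enzyme or full thiadiazolimine inhibition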)
Method in brief: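 Compound pinned into substrate mix (0.5 mM PEP, 0.1 mM ADP), then 0.1 nM PKM2 added; 1 h, RT. Stop/detection luciferase reagent added, luminescence read. Normalized to no-inhibition and no-enzyme or reference-inhibitor controls.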

[9] = target: Alpha-galactosidase A (Homo sapiens) (UniProt P06280); test: Counterscreen for Glucocerebrosidase Inhibitors: qHTS Assay for Human alpha-Galactosidase at pH 4.5 (AID 992; active means well fitted curve in the direction sought with a large enough effect; an effect the other way counts as inactive or inconclusive; further: 0% is about no effect)
Method in brief: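 Steps: enzyme (2 nM final), then compound across 0.7 nM to 77 uM, then 80 uM fluorogenic galactopyranoside substrate; incubate 20 min at room temperature; quench at pH 10; measure fluorescence at 365/440 nm.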

[10] = target: Glucocorticoid receptor (Homo sapiens) (UniProt P04150); test: GR-GFP Redistribution (AID 450;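 active means compounds whose dose series gives a full or clear partial fitted curve of increased nuclear translocation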; further: potency means the concentration at half of the fitted maximal effect)
[11] = qHTS Assay for Identification of Small Molecule Agonists for Hypoxia Response Element Signaling Pathway (AID 914; active means well fitted activation curve with a large enough effect in the signal ratio, with a control signal flat, not every such curve was filed as active; the % refers to the signal ratio; further: potency means the concentration at half of the fitted maximal effect; on activation: % of control where 0% means no effect); conditions: ME-180 (cervical carcinoma) HRE-bla reporter, beta-lactamase ratio, CoCl2, 17 h; activation: active compounds read high
Method in brief: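 AC50 values come from titration-series %Activity, taken as the 460/530nm ratio of CCF4 fluorescence (excitation 405nm). CellSensor HRE-bla ME-180 cells were treated 17 hours at 37 C with compound plus an EC50 level of CoCl2.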

[12] = target: Mitogen-activated protein kinase 10 (Mus musculus) (UniProt Q61831); test: JNK3 AlphaScreen Assay (AID 530)
Method in brief: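 Activity was read by AlphaScreen after JNK3-containing HepG2 lysate (cytokine pre-activated) phosphorylated biotinylated GST-cJun with 10 uM ATP at room temperature. Phospho-Ser73 cJun antibody with Protein-A acceptor beads provided detection.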

Glucocorticoid receptor (Homo sapiens), sequence (P04150 whole entry, looked up): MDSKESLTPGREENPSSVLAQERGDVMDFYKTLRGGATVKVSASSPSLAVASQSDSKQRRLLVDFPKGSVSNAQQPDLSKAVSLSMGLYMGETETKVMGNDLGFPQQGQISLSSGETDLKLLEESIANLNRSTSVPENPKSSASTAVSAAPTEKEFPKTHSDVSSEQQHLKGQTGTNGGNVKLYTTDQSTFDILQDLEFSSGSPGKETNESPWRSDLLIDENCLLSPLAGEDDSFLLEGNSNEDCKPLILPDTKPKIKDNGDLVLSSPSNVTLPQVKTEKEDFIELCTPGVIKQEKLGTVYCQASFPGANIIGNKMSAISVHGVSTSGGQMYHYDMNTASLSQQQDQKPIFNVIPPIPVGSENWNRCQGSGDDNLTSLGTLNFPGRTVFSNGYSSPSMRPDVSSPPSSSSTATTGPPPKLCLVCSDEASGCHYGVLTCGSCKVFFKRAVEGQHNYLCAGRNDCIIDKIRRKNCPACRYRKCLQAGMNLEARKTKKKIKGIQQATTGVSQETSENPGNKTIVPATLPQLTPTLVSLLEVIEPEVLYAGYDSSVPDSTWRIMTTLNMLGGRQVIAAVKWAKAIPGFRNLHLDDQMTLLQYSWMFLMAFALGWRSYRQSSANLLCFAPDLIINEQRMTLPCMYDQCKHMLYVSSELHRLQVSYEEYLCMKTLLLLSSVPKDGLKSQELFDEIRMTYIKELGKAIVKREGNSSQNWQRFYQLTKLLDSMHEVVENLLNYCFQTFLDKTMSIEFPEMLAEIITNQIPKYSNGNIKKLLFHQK
3',5'-cyclic-AMP phosphodiesterase 4B (Homo sapiens), sequence (Q07343 whole entry, looked up): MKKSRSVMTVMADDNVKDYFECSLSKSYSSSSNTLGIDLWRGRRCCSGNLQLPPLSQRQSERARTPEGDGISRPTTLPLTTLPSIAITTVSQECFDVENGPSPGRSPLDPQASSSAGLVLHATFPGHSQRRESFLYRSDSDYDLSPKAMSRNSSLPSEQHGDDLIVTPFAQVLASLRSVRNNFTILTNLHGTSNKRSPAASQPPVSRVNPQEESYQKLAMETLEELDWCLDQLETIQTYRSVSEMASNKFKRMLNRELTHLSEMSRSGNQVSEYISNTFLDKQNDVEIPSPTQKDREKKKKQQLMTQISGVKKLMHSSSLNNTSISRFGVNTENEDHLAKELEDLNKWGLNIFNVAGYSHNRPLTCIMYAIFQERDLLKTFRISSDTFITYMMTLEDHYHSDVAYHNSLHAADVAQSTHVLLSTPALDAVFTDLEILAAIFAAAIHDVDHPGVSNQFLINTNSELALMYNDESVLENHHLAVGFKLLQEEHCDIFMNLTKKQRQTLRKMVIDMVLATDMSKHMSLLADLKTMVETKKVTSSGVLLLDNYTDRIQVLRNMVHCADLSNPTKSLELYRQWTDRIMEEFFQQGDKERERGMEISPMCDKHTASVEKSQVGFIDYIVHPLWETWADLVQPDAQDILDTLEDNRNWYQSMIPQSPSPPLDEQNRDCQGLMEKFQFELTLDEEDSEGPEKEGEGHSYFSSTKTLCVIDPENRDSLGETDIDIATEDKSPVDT
Alpha-galactosidase A (Homo sapiens), sequence (P06280 whole entry, looked up): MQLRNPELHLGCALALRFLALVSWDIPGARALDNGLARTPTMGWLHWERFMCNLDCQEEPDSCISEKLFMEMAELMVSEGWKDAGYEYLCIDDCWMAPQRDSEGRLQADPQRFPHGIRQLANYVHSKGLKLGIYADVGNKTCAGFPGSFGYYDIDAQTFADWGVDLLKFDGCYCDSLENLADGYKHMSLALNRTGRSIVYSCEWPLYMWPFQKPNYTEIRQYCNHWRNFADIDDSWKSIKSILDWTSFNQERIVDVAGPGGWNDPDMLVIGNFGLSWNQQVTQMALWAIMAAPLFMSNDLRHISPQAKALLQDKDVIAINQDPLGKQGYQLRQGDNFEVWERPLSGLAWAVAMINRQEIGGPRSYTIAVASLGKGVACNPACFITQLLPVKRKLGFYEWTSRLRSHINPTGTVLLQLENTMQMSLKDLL
Pyruvate kinase (Leishmania mexicana), sequence (Q27686 2-499 E452W): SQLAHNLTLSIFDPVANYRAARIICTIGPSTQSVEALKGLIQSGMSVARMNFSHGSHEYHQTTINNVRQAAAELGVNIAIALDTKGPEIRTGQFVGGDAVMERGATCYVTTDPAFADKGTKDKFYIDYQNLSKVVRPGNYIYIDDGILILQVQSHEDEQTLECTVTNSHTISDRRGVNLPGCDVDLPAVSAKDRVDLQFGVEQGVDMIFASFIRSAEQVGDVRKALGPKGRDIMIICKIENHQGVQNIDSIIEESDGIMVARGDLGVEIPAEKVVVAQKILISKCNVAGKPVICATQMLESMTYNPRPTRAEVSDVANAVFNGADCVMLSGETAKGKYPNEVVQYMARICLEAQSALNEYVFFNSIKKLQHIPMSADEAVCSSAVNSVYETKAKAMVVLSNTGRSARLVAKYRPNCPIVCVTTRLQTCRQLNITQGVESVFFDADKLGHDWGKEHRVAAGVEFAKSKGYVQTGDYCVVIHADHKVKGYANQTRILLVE
Pyruvate kinase PKM (Homo sapiens), sequence (P14618 whole entry, looked up): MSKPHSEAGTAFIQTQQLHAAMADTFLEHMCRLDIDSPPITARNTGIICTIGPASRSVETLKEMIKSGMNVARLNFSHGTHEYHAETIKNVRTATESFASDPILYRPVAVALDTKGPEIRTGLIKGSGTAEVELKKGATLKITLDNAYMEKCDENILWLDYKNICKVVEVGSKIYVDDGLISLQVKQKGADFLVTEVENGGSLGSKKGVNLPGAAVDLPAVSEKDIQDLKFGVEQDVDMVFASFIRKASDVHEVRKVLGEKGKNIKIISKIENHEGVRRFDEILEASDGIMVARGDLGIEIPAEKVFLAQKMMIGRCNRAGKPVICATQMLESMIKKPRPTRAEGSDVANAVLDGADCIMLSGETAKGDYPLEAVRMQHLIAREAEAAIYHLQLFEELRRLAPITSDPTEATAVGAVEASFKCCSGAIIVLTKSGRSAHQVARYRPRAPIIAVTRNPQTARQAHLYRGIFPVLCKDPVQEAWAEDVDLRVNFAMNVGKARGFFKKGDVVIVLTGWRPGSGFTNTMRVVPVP
Guanine nucleotide-binding protein G(i) subunit alpha-1 (Homo sapiens), sequence (P63096 whole entry, looked up): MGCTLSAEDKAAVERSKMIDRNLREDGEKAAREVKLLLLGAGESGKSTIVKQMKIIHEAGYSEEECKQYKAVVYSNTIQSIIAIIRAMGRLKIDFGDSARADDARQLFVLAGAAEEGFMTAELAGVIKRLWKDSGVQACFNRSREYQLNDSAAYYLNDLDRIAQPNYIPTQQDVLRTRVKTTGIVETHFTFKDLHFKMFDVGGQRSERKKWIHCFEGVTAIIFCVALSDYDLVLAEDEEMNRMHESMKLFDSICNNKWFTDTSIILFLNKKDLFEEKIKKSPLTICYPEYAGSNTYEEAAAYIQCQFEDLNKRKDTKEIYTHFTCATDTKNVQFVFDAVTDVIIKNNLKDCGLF

c1ccc2c(c1)CCC[C@H]2C1=NCCN1
inactive: activity change, negative = inhibition [1] 4.49% [at 38 µM] | activity change, negative = inhibition [2] -2.65% [at 38 µM] | activity, negative = inhibition [3] 7.24% [at 38 µM] | Potency [4] | outcome [5] | Potency [6] | Potency [7] | outcome [8] | outcome [9]

CC1(C(=O)CSc2ncn[nH]2)CCC(=O)O1 (stereo not given)
inactive: activity change, negative = inhibition [1] -3.81% | activity change, negative = inhibition [2] 2.7% | Potency [10] > 20.6 µM

COC(=O)/C(C#N)=C1/SC=C(C)N1c1ccccc1
inactive: activity change, negative = inhibition [1] 1.21% | activity change, negative = inhibition [2] 3.89% | activity, negative = inhibition [3] 4.42% | Potency [10] > 20.6 µM | activation [11] -6.52%

Oc1ccc(Br)cc1CNn1cnnc1
inactive: activity change, negative = inhibition [1] 2.16% | activity change, negative = inhibition [2] 9.44% | Potency [10] > 20.6 µM

O=C(O)CCN(CCC(=O)O)c1nnc(SCc2ccccc2)s1
inactive: activity change, negative = inhibition [1] 8.29% | activity change, negative = inhibition [2] 12.2% | activity, negative = inhibition [3] 11.2% | Potency [10] > 20.6 µM | activation [11] 24.5%

Cc1cc(=O)oc2c(CN3CCCCC3)c(O)c(Cl)cc12
inactive: activity change, negative = inhibition [1] 22.5% | activity change, negative = inhibition [2] 23.5% | Potency [10] > 20.6 µM

CC1(C)CC(=O)c2cc(C(=O)N3CCCC(C)(C)C3)c(=O)n(-c3ccccc3)c2C1
inactive: activity change, negative = inhibition [1] 8.53% | activity change, negative = inhibition [2] -0.00696% | activity, negative = inhibition [3] -7.18% | Potency [10] > 20.6 µM
active: Potency [11] 3.98 µM

O=C(NC1CCCCC1)[C@H](O)[C@@H](O)C(=O)NC1CCCCC1
inactive: activity change, negative = inhibition [1] 8.04% | activity change, negative = inhibition [2] 0.354% | activity, negative = inhibition [3] 4.25% | Potency [10] > 20.6 µM | activation [11] 12.1%

CN1[C@@H]2CC(OC(=O)[C@@H](CO)c3ccccc3)C[C@H]1[C@H]1O[C@H]12 (stereo not given in full)
inactive: activity change, negative = inhibition [1] 4.86% [at 38 µM] | activity, negative = inhibition [3] 13.4% [at 38 µM] | Potency [4] | Potency [6] | Potency [7] | outcome [8] | outcome [9]
active: activity change, negative = inhibition [2] -57.6% [at 38 µM]

COc1ccc(Cn2ccnc2)cc1Br
inactive: activity change, negative = inhibition [1] 4.25% | activity change, negative = inhibition [2] -14% | Potency [10] > 20.6 µM

CC(=O)Nc1ccccc1O
inactive: activity change, negative = inhibition [1] 0.55% | activity change, negative = inhibition [2] 16% | activity, negative = inhibition [3] 2.83% | activation [11] 8.91%

O=C(NC[C@@H]1CCCCN1)c1cc(OCC(F)(F)F)ccc1OCC(F)(F)F
inactive: activity change, negative = inhibition [1] -1.96% | activity change, negative = inhibition [2] -7.71% | activity, negative = inhibition [3] 4.72% | Potency [12] | Potency [4]

O=C1C(=O)N(Cc2cccnc2)C(c2ccccn2)/C1=C(/O)c1ccccc1 (stereo not given)
inactive: activity change, negative = inhibition [1] -5.8% | activity change, negative = inhibition [2] -4.6% | activity, negative = inhibition [3] 4.87% | Potency [10] > 20.6 µM | activation [11] 2.14%

CCCOC(=O)CSC1=C(C#N)C(c2ccc3c(c2)OCO3)CC(=O)N1 (stereo not given)
inactive: activity change, negative = inhibition [1] -0.809% | activity change, negative = inhibition [2] 11.1% | activity, negative = inhibition [3] 1.94% | Potency [10] > 20.6 µM | activation [11] -15.4%

COc1ccc(CCn2c(C)ccc2C)cc1OC
inactive: activity change, negative = inhibition [1] -3.97% | activity change, negative = inhibition [2] -16.3% | activity, negative = inhibition [3] -7.94% | Potency [10] > 20.6 µM | activation [11] -9.87%

CCOC(=O)C1=C(N)n2c(s/c(=C\c3cccnc3)c2=O)=C(C(=O)OC)C1c1cccnc1 (stereo not given)
inactive: activity change, negative = inhibition [1] -8.91% | activity change, negative = inhibition [2] 23.6% | Potency [10] > 20.6 µM

Nc1nonc1-c1noc(-c2ccccc2)n1
inactive: activity change, negative = inhibition [1] 7.84% | activity change, negative = inhibition [2] -13.1% | Potency [10] > 20.6 µM

N#Cc1c(N)nc(SCC(=O)NCc2ccc3c(c2)OCO3)c(C#N)c1-c1cccs1
inactive: activity change, negative = inhibition [1] -27.2% | activity change, negative = inhibition [2] -13.6% | Potency [10] > 20.6 µM

CN1C(=O)C2(N=c3ccccc3=N2)c2ccccc21
inactive: activity change, negative = inhibition [1] 15.2% | activity change, negative = inhibition [2] 25.6% | Potency [10] > 20.6 µM

Cc1cc(C)nc(N(C#N)CN2C(=O)c3ccccc3C2=O)n1
inactive: activity change, negative = inhibition [1] 2.24% | activity change, negative = inhibition [2] -1.49% | activity, negative = inhibition [3] 0.344% | Potency [10] > 20.6 µM | activation [11] 12.2%

CCCC(=O)N(Cc1cc2ccccc2[nH]c1=O)c1ccccc1OC
inactive: activity change, negative = inhibition [1] -6.44% | activity change, negative = inhibition [2] 22.4% | activity, negative = inhibition [3] 5.08% | Potency [10] > 20.6 µM | activation [11] -13.3%
